The nature of experiment [1]: inhibitors of TNFa-induced NFkB p65 translocation, primary screen, imaging, HUVEC, MLSMR starter and 10KST1 sets (AID 438).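 Also: compound added about 3h40 before a 20 min TNFalpha stimulation.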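 As to inhibition: signal is the nuclear over cytoplasmic p65 intensity ratio per well.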 The following applies: HUVEC TNFa-induced p65 nuclear translocation; cell count: measured here: nuclei count (cytotoxicity indicator), at 2.08 µM unless noted; inhibition: at 2 µM, stronger effect = higher value unless noted.
Experiment [2] in a line: inhibitors of E-selectin induction by TNFa, primary screen, imaging, HUVEC, immunofluorescence, MLSMR starter and 10KST1 sets (AID 487;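 active = visually confirmed hit in the image check and inhibition above 20%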;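 as to inhibition: signal is fraction of cell area covered by stained E-selectin grains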;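 as to nuclei count: 100% = median nuclei count of all wells on the same plate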). The following applies: HUVEC TNFalpha-induced E-selectin immunofluorescence imaging, at 2 µM; inhibition: stronger effect = higher value; nuclei count: measured here: cell number, toxicity.
Experiment [3] can be described thus: DUSP6 inhibitors restoring Erk phosphorylation by chemical complementation, primary imaging in DUSP6-transfected HeLa (AID 609;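 active = compounds giving at least 50% inhibition in the cell-based MKP-3 phosphatase rescue imaging test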;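 as to inhibition: phospho-Erk level distribution per well compared with pooled transfected vehicle control wells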). The following applies: HeLa MKP-3 transfected, phospho-Erk imaging KS statistic, at 10 µM.
In experiment [4] the target is Dual specificity protein phosphatase 6 (Homo sapiens) (UniProt Q16828). Described as above. The note with it: HeLa MKP-3 transfected, phospho-Erk imaging KS statistic, at 10 µM, stronger effect = higher value.
For experiment [5], the target named is Voltage-gated potassium channel subunit beta-2 (Rattus norvegicus) (UniProt P62483). The experiment in a line: KvBeta enzyme negative modulators, primary screen, biochemical, NADPH fluorescence (AID 622;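 active = fluorescence slope higher than the sample average by over 3 SD, cut at about -0.22 in these data, passing the limit was not always enough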;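 also: slope of raw intensity against log time taken from 70 to 1610 s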). The note with it: recombinant KvBeta, 4-cyanobenzaldehyde reduction, at 10 µM, stronger effect = higher value.
The target is the same in experiment [6]. Nature of the experiment: KvBeta positive modulators, primary screen, biochemical, NADPH fluorescence (AID 623;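 active = NADPH fluorescence slope more negative than the mean of all samples by about 3 SD, 99.7% confidence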;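 also: fluorescence intensity change per second fitted from 20 to 320 s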). The note with it: Recombinant KvBeta, NADPH fluorescence decrease slope, 10 min; at 10 µM; stronger effect = lower value.
Experiment [7] has as its target Alpha-2C adrenergic receptor (Homo sapiens) (UniProt P18825). Nature of the experiment: modulators of alpha2C/GIRK thallium flux, primary screen, cell-based, HEK293 alpha2C/GIRK1/2 (AID 624;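 active = fluorescence slope after compound addition differing from the mean of all screened samples at 99.7% confidence, in either direction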;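 also: slope of fluorescence ratio to pre-addition baseline per second over 15 to 24 s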). The following applies: thallium flux BTC fluorescence, at 10 µM, actives lie on both sides.
Experiment [8] can be described thus: inhibitors of larval lipid processing in zebrafish, primary screen, whole organism, PED6 fluorescence, gall bladder and intestine (AID 686;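 active = a full or partial loss of lipid-probe fluorescence in the fish gall bladder, intestine or both, judged by eye; inactive = no fluorescence loss, or compound toxic to the fish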;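 also: larvae 5 to 7 days old with five fish per well; signal comes from phospholipase A2 cleavage of quenched PED6 carried via bile; overnight exposure to compound and PED6 before scoring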). The following applies: Zebrafish larvae PED6 lipid processing, fluorescence scoring.
A short description of experiment [9]: inhibitors of Chlamydomonas gravitaxis, primary screen, whole organism, Chlamydomonas reinhardtii, WT vs cilia-less mutant, absorbance, 96-well (AID 463189;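 active = inhibition at or above 50% relative to wild type and mutant plate controls; inactive = inhibition below 50%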;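 also: 0% = wild type cc124 cells in DMSO and 100% = ciliumless bld1 mutant cells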). The note with it: OD600 absorbance, 2 days, at 10 µM, stronger effect = higher value.
For experiment [10], the target named is Muscarinic acetylcholine receptor M4 (Homo sapiens) (UniProt P08173). The experiment in a line: compounds altering M4/GIRK thallium flux, either direction, primary screen, M4 allosteric agonist project, cell-based, HEK293 M4/GIRK, BTC-AM (AID 625;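 active = fluorescence slope after compound addition differing from the mean of all tested samples at 99.7% confidence, mostly higher but some lower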;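 also: thallium influx through GIRK channels coupled to M4 in HEK293 cells with BTC-AM dye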). The following applies: at 10 µM, actives lie on both sides.
Experiment [11] is described as follows: inhibitors of mutant huntingtin aggregation, primary screen, imaging, exon1htt(103Q)mCFP cells, high-content imaging (AID 483;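 active = visual image review flags a hit and inhibition of aggregation exceeds 20%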;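 also: compound exposure lasted 3 days before fixation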;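 as to nuclei count: percent of the per-plate median nuclei count of sample wells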). The note with it: exon1htt(103Q)mCFP cell line, aggregate imaging, at 2 µM; inhibition of aggregation: stronger effect = higher value; nuclei count: measured here: cell count, toxicity.
Experiment [12] can be described thus: inhibitors of Sendai virus-induced IRF3 signaling, primary screen, TLR/RLR signaling modifier project, cell-based, Sendai virus stimulus, luciferase, 10K MLSCN set (AID 602276;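 active = inhibition at or above 50% at 10 µM; inactive = inhibition below 50%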;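 also: firefly luciferase from ISG56 promoter only with Renilla not read in this screen; 0% = Sendai virus plus DMSO and 100% = medium plus DMSO without virus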). The note with it: HEK293 RL24 IRF3 luciferase reporter, at 10 µM, stronger effect = higher value. A general note: A reporter such as luciferase makes a cellular process visible.
A short description of experiment [13]: inhibitors of poly I:C-induced TLR3 signaling, primary screen, cell-based, poly I:C stimulus, luciferase, 10K MLSCN set (AID 602277;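 active = inhibition of the reporter signal at or above 50%; inactive = inhibition below 50%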). The following applies: HEK293-TLR3 RL24 IRF3 luciferase reporter, at 10 µM, stronger effect = higher value.
The mark [14] stands for this setting: measured here: cell density z-score.
Setting [15] is: measured here: nuclear c-Myc green intensity z-score.
[16] abbreviates: measured here: nuclear pErk red intensity z-score, stronger effect = higher value.

Molecules are shown by their SMILES. The source made the active and inactive calls.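 The calls were made as follows, unless noted: active = inhibition above 20% together with a positive visual image hit; inconclusive = visual image hit but inhibition not above 20%; inactive = no visual image hit.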

Dual specificity protein phosphatase 6 (Homo sapiens), sequence (Q16828 whole entry, looked up): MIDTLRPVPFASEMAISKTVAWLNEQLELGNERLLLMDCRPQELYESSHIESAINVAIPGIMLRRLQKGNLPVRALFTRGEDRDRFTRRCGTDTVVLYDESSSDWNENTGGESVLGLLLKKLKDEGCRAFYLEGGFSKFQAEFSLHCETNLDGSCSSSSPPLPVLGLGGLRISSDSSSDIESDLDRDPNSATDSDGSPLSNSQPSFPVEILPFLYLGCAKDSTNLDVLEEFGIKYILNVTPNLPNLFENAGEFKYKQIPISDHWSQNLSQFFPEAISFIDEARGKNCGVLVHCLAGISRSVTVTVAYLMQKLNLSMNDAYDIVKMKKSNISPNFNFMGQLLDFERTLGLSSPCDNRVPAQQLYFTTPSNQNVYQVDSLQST
Voltage-gated potassium channel subunit beta-2 (Rattus norvegicus), sequence (P62483 whole entry, looked up): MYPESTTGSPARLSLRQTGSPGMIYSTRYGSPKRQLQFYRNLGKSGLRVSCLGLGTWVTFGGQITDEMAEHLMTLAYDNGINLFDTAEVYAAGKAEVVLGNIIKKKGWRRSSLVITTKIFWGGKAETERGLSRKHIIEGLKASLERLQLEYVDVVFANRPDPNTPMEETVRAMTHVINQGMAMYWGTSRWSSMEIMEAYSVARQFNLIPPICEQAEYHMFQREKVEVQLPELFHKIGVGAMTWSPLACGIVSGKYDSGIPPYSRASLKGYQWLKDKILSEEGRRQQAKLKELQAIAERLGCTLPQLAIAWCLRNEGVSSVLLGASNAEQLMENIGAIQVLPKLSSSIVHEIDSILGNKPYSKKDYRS
Muscarinic acetylcholine receptor M4 (Homo sapiens), sequence (P08173 whole entry, looked up): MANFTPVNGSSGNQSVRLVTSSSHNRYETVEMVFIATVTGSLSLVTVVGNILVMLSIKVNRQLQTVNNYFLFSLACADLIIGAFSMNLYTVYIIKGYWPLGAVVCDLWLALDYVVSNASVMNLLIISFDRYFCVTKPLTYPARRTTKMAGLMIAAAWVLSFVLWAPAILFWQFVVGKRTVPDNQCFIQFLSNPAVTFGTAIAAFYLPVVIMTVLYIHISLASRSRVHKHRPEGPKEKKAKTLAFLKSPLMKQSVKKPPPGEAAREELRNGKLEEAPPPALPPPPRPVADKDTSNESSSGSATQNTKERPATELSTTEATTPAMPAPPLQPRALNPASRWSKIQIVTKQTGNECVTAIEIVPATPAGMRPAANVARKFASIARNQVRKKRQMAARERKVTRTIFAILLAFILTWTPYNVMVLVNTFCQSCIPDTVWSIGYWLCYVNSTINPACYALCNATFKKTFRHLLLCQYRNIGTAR
Alpha-2C adrenergic receptor (Homo sapiens), sequence (P18825 whole entry, looked up): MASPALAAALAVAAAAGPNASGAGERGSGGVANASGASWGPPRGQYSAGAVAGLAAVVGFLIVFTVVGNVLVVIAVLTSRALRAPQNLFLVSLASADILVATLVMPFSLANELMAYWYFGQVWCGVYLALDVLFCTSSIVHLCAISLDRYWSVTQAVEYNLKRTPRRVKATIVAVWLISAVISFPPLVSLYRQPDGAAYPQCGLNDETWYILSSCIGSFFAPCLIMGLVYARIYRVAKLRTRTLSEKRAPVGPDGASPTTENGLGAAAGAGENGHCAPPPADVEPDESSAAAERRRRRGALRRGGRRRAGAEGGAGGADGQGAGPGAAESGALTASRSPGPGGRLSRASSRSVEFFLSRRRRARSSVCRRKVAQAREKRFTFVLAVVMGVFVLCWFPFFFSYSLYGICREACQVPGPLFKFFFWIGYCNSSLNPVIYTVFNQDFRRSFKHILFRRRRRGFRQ

With `COCC(C)OC(=O)c1c(N)n(Cc2ccco2)c2nc3ccccc3nc12` (centres undefined), the cell count in [1] was 433. Further, the inhibition in experiment [1] was -9.3% (inactive); in [2] it was -115% (inactive); in experiment [4], -11.9% (inactive); in [9] it was 7.25% (inactive). Moreover, the nuclei count in [2] was 147%. In addition, the z-score in experiment [3] (setting [14]) is -0.578; in experiment [3] (setting [15]), 0.931; in [3] (setting [16]), -0.00965. The fluorescence slope in experiment [5] was -0.0512 (inactive). Further, in [6], the NADPH fluorescence slope was -2.8e-07 (inactive). Moreover, the slope in [7] was 0.0047 (inactive). Moreover, the result in experiment [8] was inactive.
`Nc1c(C(=O)NCc2ccco2)c2nc3ccccc3nc2n1CCN1CCCCC1`: the cell count in experiment [1] was 676. Besides, the inhibition in [1] was 18.1% (inactive); in experiment [2], 50.8% (inactive); in experiment [4], -6.06% (inactive); in [9], 131% (active). For the same compound, the nuclei count in experiment [2] is 138%. Further, the z-score in [3] (setting [14]) is -0.477; in experiment [3] (setting [15]), 2.3; in experiment [3] (setting [16]) it was -0.0288. For the same compound, the fluorescence slope was -0.0963 (inactive) in experiment [5] and 0.00537 (inactive) in experiment [10]. In experiment [6], the NADPH fluorescence slope was -2.8e-05 (inactive). Moreover, in experiment [8], the compound was classed as inactive.
As to `OC1(c2ccc(F)cc2)CCNC1` (centres undefined), the cell count in experiment [1] turned out to be 391. In addition, the inhibition in experiment [1] was -8% (inactive); in experiment [2], -146% (inactive); in experiment [4], 1.48% (inactive); in experiment [9], 16.5% (inactive). This compound also displayed a nuclei count in experiment [2] of 147%. Further, the values for the z-score in [3] (setting [14]), in experiment [3] (setting [15]) and in experiment [3] (setting [16]) were -0.692, -1.09 and 1.31, respectively. In addition, the figures for the fluorescence slope in experiment [5] and in [10] were -0.468 (inactive) and 0.00482 (inactive), respectively. Besides, in experiment [6], the NADPH fluorescence slope is -0.000119 (inactive). Further, the compound was called inactive in experiment [8].
In experiment [1], `CCc1nc(N2CCNCC2)c(C#N)c2c1CSC(C)(C)C2` showed a cell count of 652. In addition, the inhibition in [1] was 3% (inactive); in experiment [2] it was -79.8% (inactive); in [4] it was 1.12% (inactive); in [9] it was 15% (inactive). Moreover, the nuclei count in experiment [2] amounted to 159%. For the same compound, the z-score was -1.09 in experiment [3] (setting [14]), -0.257 in experiment [3] (setting [15]) and 0.497 in experiment [3] (setting [16]). For the same compound, the fluorescence slope in experiment [5] is -0.474 (inactive); in experiment [10], 0.00552 (inactive). For the same compound, the NADPH fluorescence slope in experiment [6] was -1.6e-05 (inactive). Moreover, the result in [8] was inactive.
In experiment [1], `O=c1c2ccccc2nc(CSc2ncnc3nc[nH]c23)n1-c1ccccc1` gave a cell count of 546. The inhibition in experiment [1] was 2.3% (inactive); in [2] it was -123% (inactive); in [12] it was -0.567% (inactive); in experiment [13] it was 13.7% (inactive). Also, in [11], the inhibition of aggregation is 2.9% (inactive). The nuclei count in experiment [11] worked out at 106%; in experiment [2], 103%. The fluorescence slope in experiment [5] was -0.492 (inactive). Moreover, the NADPH fluorescence slope in experiment [6] is -9.1e-05 (inactive). In experiment [7], the slope is 0.00489 (inactive).
For the compound `O=C(CN1CCN(CCO)CC1)Nc1ccc(Cl)cc1C(=O)c1ccccc1`, the cell count in experiment [1] is 431. Also, the inhibition in experiment [1] was -4% (inactive); in experiment [2], -88.6% (inactive); in [4], 11.9% (inactive); in [9] it was 12% (inactive). The compound also returned a nuclei count in [2] of 154%. Besides, the figures for the z-score in experiment [3] (setting [14]), in [3] (setting [15]) and in experiment [3] (setting [16]) were 0.92, -0.897 and 0.82, respectively. Besides, the fluorescence slope in [5] is -0.465 (inactive); in experiment [10], 0.00435 (inactive). Also, the NADPH fluorescence slope in [6] was -0.000121 (inactive). In addition, in [8], the result was inactive.
On to `CC1(C)NCCN2C(=O)CSC21` (centres undefined), for which the cell count in experiment [1] was found to be 652. For the same compound, the inhibition is -12.6% (inactive) in [1], -216% (inactive) in experiment [2], 4.72% (inactive) in experiment [4] and 9.56% (inactive) in experiment [9]. In [2], this compound registered a nuclei count of 158%. Also, the z-score is 0.771 in experiment [3] (setting [14]), 0.411 in [3] (setting [15]) and 0.0731 in experiment [3] (setting [16]). For the same compound, the fluorescence slope in experiment [5] is -0.493 (inactive); in [10], 0.00571 (inactive). Moreover, the NADPH fluorescence slope in experiment [6] was -5.8e-05 (inactive). Also, the compound was classed as inactive in experiment [8].

Broadly, the inhibition is the drop in the measured response relative to a control, in per cent.

Values taken from PubChem BioAssay.
